# Data from the supplement of paper PMC8728848.
# This is one part of a sample in which the strongest signals are shown more often than they occur.
# Experiments:
# Assay in all cases: glycan array binding signal (z-score within array); higher = stronger binding
# Conditions in all cases: glycan notation: IUPAC condensed, linker removed
# [1] = biological target: Fuc(a1-2)Gal(b1-3)GlcNAc(b1-3)[Fuc(a1-3)[Gal(b1-4)]GlcNAc(b1-6)]Gal(b1-4)Glc
# Summary of the method: (§1)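 Glycan array binding is given as a within-array Z-score, which can be read as non-binding when negative. The arrays, 3228 of them, came from the Consortium for Functional Glycomics database and were retained only where the protein sequence was available. Z-scores were averaged across arrays of the same protein sequence at different concentrations or buffers and across linkers.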
# [2] = biological target: Fuc(a1-2)Gal(b1-3)GlcNAc(b1-3)[Neu5Ac(a2-6)Gal(b1-4)GlcNAc(b1-6)]Gal(b1-4)Glc
# Summary of the method: as §1
# [3] = biological target: Fuc(a1-2)Gal(b1-4)[Fuc(a1-3)]GlcNAc(b1-3)GalNAc
# Summary of the method: as §1
# [4] = biological target: Fuc(a1-2)[Gal(a1-3)]Gal(b1-3)GlcNAc(b1-2)Man(a1-3)[Fuc(a1-2)[Gal(a1-3)]Gal(b1-3)GlcNAc(b1-2)Man(a1-6)]Man(b1-4)GlcNAc(b1-4)[Fuc(a1-6)]GlcNAc
# Summary of the method: as §1
# [5] = biological target: Fuc(a1-2)[GalNAc(a1-3)]Gal(b1-4)[Fuc(a1-3)]GlcNAc(b1-3)GalNAc
# Summary of the method: as §1
# [6] = biological target: Fuc(a1-2)[GalNAc(a1-4)]Gal(b1-4)GlcNAc
# Summary of the method: as §1
# [7] = biological target: Fuc(a1-3)[Gal(b1-4)]GlcNAc(b1-2)Man(a1-3)[Fuc(a1-3)[Gal(b1-4)]GlcNAc(b1-2)Man(a1-6)]Man(b1-4)GlcNAc(b1-4)[Fuc(a1-6)]GlcNAc
# Summary of the method: as §1
# [8] = biological target: Fuc(a1-3)[Gal(b1-4)]GlcNAc(b1-6)GalNAc
# Summary of the method: as §1
# [9] = biological target: Gal(a1-3)Fuc(a1-2)Gal(b1-4)GlcNAc(b1-3)[Gal(a1-3)Fuc(a1-2)Gal(b1-4)GlcNAc(b1-6)]GalNAc
# Summary of the method: as §1
# [10] = biological target: Gal(a1-3)Gal(b1-4)[Fuc(a1-3)]GlcNAc
# Summary of the method: as §1
# Gal(a1-3)GalNAc = biological target: Gal(a1-3)GalNAc
# Summary of the method: as §1
# [11] = biological target: Gal(b1-4)GlcNAc(b1-2)Man(a1-3)[Gal(b1-4)GlcNAc(b1-2)Man(a1-6)]Man(b1-4)GlcNAc(b1-4)[Fuc(a1-6)]GlcNAc
# Summary of the method: as §1
# [12] = biological target: Gal(b1-4)GlcNAc(b1-2)[Gal(b1-4)GlcNAc(b1-6)]Man(a1-6)[Gal(b1-4)GlcNAc(b1-2)Man(a1-3)]Man(b1-4)GlcNAc(b1-4)GlcNAc
# Summary of the method: as §1
# [13] = biological target: Gal(b1-4)GlcNAc(b1-3)Gal(b1-4)GlcNAc
# Summary of the method: as §1
# Gal(b1-6)Gal = biological target: Gal(b1-6)Gal
# Summary of the method: as §1
# [14] = biological target: Gal3S(b1-4)[Fuc(a1-3)]Glc6S
# Summary of the method: as §1
# Gal4S(b1-4)GlcNAc = biological target: Gal4S(b1-4)GlcNAc
# Summary of the method: as §1
# Gal6S(b1-4)Glc = biological target: Gal6S(b1-4)Glc
# Summary of the method: as §1
# Gal6S(b1-4)GlcNAc = biological target: Gal6S(b1-4)GlcNAc
# Summary of the method: as §1
# Glc(a1-4)Glc = biological target: Glc(a1-4)Glc
# Summary of the method: as §1
# [15] = biological target: GlcNAc(a1-4)Gal(b1-3)GlcNAc
# Summary of the method: as §1
# [16] = biological target: GlcNAc(a1-4)Gal(b1-4)GlcNAc(b1-3)Gal(b1-4)GlcNAc
# Summary of the method: as §1
# [17] = biological target: GlcNAc(a1-4)Gal(b1-4)GlcNAc(b1-3)Gal(b1-4)[Fuc(a1-3)]GlcNAc(b1-3)Gal(b1-4)[Fuc(a1-3)]GlcNAc
# Summary of the method: as §1
# [18] = biological target: GlcNAc(b1-3)[GlcNAc(b1-6)]GalNAc
# Summary of the method: as §1
# Kdn(a2-3)Gal(b1-3)GlcNAc = biological target: Kdn(a2-3)Gal(b1-3)GlcNAc
# Summary of the method: as §1
# [19] = biological target: Man(a1-2)Man(a1-3)[Man(a1-2)Man(a1-6)]Man(a1-6)[Man(a1-2)Man(a1-2)Man(a1-3)]Man
# Summary of the method: as §1
# [20] = biological target: Man(a1-2)Man(a1-3)[Man(a1-2)Man(a1-6)]Man(a1-6)[Man(a1-2)Man(a1-2)Man(a1-3)]Man(b1-4)GlcNAc(b1-4)GlcNAc
# Summary of the method: as §1
# [21] = biological target: Man(a1-2)Man(a1-6)[Man(a1-3)]Man(a1-6)[Man(a1-2)Man(a1-2)Man(a1-3)]Man(b1-4)GlcNAc(b1-4)GlcNAc
# Summary of the method: as §1
# [22] = biological target: Neu5Ac(a2-3)Gal(b1-3)GlcNAc(b1-3)GalNAc
# Summary of the method: as §1
# [23] = biological target: Neu5Ac(a2-3)Gal(b1-4)[Fuc(a1-3)]GlcNAc(b1-3)GalNAc
# Summary of the method: as §1
# [24] = biological target: Neu5Ac(a2-3)Gal(b1-4)GlcNAc(b1-3)Gal(b1-4)[Fuc(a1-3)]GlcNAc
# Summary of the method: as §1
# [25] = biological target: Neu5Ac(a2-3)Gal(b1-4)GlcNAc6S
# Summary of the method: as §1
# [26] = biological target: Neu5Ac(a2-3)[GalNAc(b1-4)]Gal(b1-4)GlcNAc(b1-3)GalNAc
# Summary of the method: as §1
# [27] = biological target: Neu5Ac(a2-6)Gal(b1-4)GlcNAc(b1-3)Gal(b1-4)GlcNAc(b1-3)Gal(b1-4)GlcNAc(b1-2)Man(a1-3)[Neu5Ac(a2-6)Gal(b1-4)GlcNAc(b1-3)Gal(b1-4)GlcNAc(b1-3)Gal(b1-4)GlcNAc(b1-2)Man(a1-6)]GalNAc
# Summary of the method: as §1
# [28] = biological target: Neu5Ac(a2-6)Gal(b1-4)GlcNAc(b1-3)Gal(b1-4)GlcNAc(b1-3)[Neu5Ac(a2-6)Gal(b1-4)GlcNAc(b1-3)Gal(b1-4)GlcNAc(b1-6)]GalNAc
# Summary of the method: as §1
# [29] = biological target: Neu5Ac(a2-6)Gal(b1-4)GlcNAc(b1-6)GalNAc
# Summary of the method: as §1
# [30] = biological target: Neu5Ac(a2-6)Gal(b1-4)GlcNAc(b1-6)[Gal(b1-3)GlcNAc(b1-3)]Gal(b1-4)Glc
# Summary of the method: as §1
# [31] = biological target: Neu5Ac(a2-8)Neu5Ac(a2-3)Gal(b1-4)Glc
# Summary of the method: as §1
# [32] = biological target: Neu5Ac(a2-8)Neu5Ac(a2-8)Neu5Ac(a2-3)Gal(b1-4)Glc
# Summary of the method: as §1
# [33] = biological target: Neu5Ac9Ac(a2-3)Gal(b1-4)GlcNAc
# Summary of the method: as §1
# [34] = biological target: Neu5Gc(a2-8)Neu5Gc(a2-3)Gal(b1-4)GlcNAc
# Summary of the method: as §1
binder,measurement,setting,value
"NanI (Corynebacterium diphtheriae), C6JSW7 (protein) MTNTLESNPMTTTTGALTITFATTCDGPLAHIPHHLDLNIIHGRIQGTTAHRRIDAEDPDGLDDGLPHHLCLSVDTTGTHLFIDGYEAFSTTQTEWFDTSELTLNPHGDLTIIDHQILNHAPTPRQARNLAPAAEPLVWFAGSHLSTRDTQRISHLTHGSLRLLMKTRGTGQGGVAFQAHTINGDLTLEIIDGTLIFSVRCHDEDYVRITAPGRWDDGQIYDVVIVCGRGATDIYVDGQQLIHSPGAAFFNDLSGELSVHIGTAASGVRLFGEVQSGMIYPHVFNHHQVQRLATVEPIATQALFDCLLDGAQSYRIPSLITTDSGVIIAGADKRVSIANDAPNDIDFVLRRSVDGGRTWQPPRTILQLPDTACVTDSVLLQDHTTGRIFAFLDQFPAGIGQPNAAFGTGFDADGNRIGHFADGSTCTMPREVDQLEASFFSDPHTAPPGIVFQHPSCHLWMLTSDDDGLTWSTPRDLTPDVKEEWMRFCGTSPGNGIQLQRDTHAGRLLIPMYYTKGDQFFAAALYSDDHGDTWHRGESPDLEMYESTLVEASDGSVLLWARNQHPSGAVAHARSTDGGHSWSQVTFNPNVPEIFSQPNALRVTNPDGIIFANASQLLPFRGRGVLRMSTNDGASWQHNRVFNPRHYVYQCMTQLPDGSIGLLWEREMQGLFFSIIPMTWIMQGYAL",glycan array binding signal (z-score),[1],0.007
same,glycan array binding signal (z-score),[2],0.292
same,glycan array binding signal (z-score),[3],6.81
same,glycan array binding signal (z-score),[4],0.442
same,glycan array binding signal (z-score),[5],3.26
same,glycan array binding signal (z-score),[6],-0.77
same,glycan array binding signal (z-score),[7],4.32
same,glycan array binding signal (z-score),[8],3.36
same,glycan array binding signal (z-score),[9],0.813
same,glycan array binding signal (z-score),[10],-1.04
same,glycan array binding signal (z-score),Gal(a1-3)GalNAc,-0.16
same,glycan array binding signal (z-score),[11],0.309
same,glycan array binding signal (z-score),[12],8.52
same,glycan array binding signal (z-score),[13],-0.586
same,glycan array binding signal (z-score),Gal(b1-6)Gal,0.892
same,glycan array binding signal (z-score),[14],-0.197
same,glycan array binding signal (z-score),Gal4S(b1-4)GlcNAc,-0.503
same,glycan array binding signal (z-score),Gal6S(b1-4)Glc,-0.205
same,glycan array binding signal (z-score),Gal6S(b1-4)GlcNAc,-0.815
same,glycan array binding signal (z-score),Glc(a1-4)Glc,-0.173
same,glycan array binding signal (z-score),[15],-0.205
same,glycan array binding signal (z-score),[16],4.05
same,glycan array binding signal (z-score),[17],9.15
same,glycan array binding signal (z-score),[18],-0.477
same,glycan array binding signal (z-score),Kdn(a2-3)Gal(b1-3)GlcNAc,0.075
same,glycan array binding signal (z-score),[19],0.157
same,glycan array binding signal (z-score),[20],-0.074
same,glycan array binding signal (z-score),[21],1.28
same,glycan array binding signal (z-score),[22],-0.319
same,glycan array binding signal (z-score),[23],3.03
"Protein L(B1-B4) (Finegoldia magna), Q51912 (protein) KEETPETPETDSEEEVTIKANLIFANGSTQTAEFKGTFEKATSEAYAYADTLKKDNGEYTVDVADKGYTLNIKFAGKEKTPEEPKEEVTIKANLIYADGKTQTAEFKGTFEEATAEAYRYADALKKDNGEYTVDVADKGYTLNIKFAGKEKTPEEPKEEVTIKANLIYADGKTQTAEFKGTFEEATAEAYRYADLLAKENGKYTVDVADKGYTLNIKFAGKEKTPEEPKEEVTIKANLIYADGKTQTAEFKGTFAEATAEAYRYADLLAKENGKYTADLEDGGYTINIRFAG",glycan array binding signal (z-score),[24],-0.359
same,glycan array binding signal (z-score),[25],-0.92
same,glycan array binding signal (z-score),[26],0.809
same,glycan array binding signal (z-score),[27],3.91
same,glycan array binding signal (z-score),[28],2.86
same,glycan array binding signal (z-score),[29],3.08
same,glycan array binding signal (z-score),[30],-0.606
same,glycan array binding signal (z-score),[31],-1.15
same,glycan array binding signal (z-score),[32],0.487
same,glycan array binding signal (z-score),[33],0.223
same,glycan array binding signal (z-score),[34],-1.03
